This is part of a sample that, as a whole, favours compounds with a hit. Of some 83,000 tested, about 20% had one in any assay.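 Testing used 96-well plates and a 48-hour single-concentration exposure. Example: -40 means 40% of the starting cells died.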 A number with no mark means an inactive call. Activity calls are given as the source filed them. Rule for the calls: active = growth percent below 10; inactive = the rest.
System: HL-60(TB) leukemia
Assay: NCI-60 one-dose screen, 48 h (100 = growth as untreated, 0 = no growth, -100 = all killed)
Conditions: 10 µM unless noted

Compound: CC1=C(SCC(=O)OCCCCCC(C)C)C(=O)c2ccccc2C1=O
- growth: 86.8%

Compound: COc1cc(/C=C/C(=O)c2cc(OC)c(OC)c(OC)c2)ccc1OCc1ccccc1
- growth: -9.27% (active)

Compound: CCn1c2ccc(/C=N/NS(=O)(=O)CCN(C)C)cc2c2cc(/C=N/NS(=O)(=O)CCN(C)C)ccc21
- growth: 103%

Compound: CCN1CCN(c2cc(C(=O)Nc3nc4ccc(Oc5ccnc(C(=O)NC)c5)cc4s3)cc(C(F)(F)F)c2)CC1
- growth: 18.7%

Compound: CCn1c(SCC(=O)Nc2cccc(C(=O)/C=C/c3cc(OC)c(OC)c(OC)c3)c2)nc2ccccc2c1=O
- growth: 48%

Compound: O=C1c2c(c3c4cccnc4[nH]c3c3ccc4ccccc4c23)C(=O)N1CCO
- growth: 97.1%

Compound: C=CC(=O)N1CC=C(c2cc3c(N[C@H](C)c4ccccc4)ncnc3[nH]2)CC1
- growth: 104%

Compound: COc1cc(/C=N/n2cnc3oc(-c4ccccc4)cc3c2=N)cc(CN2CCCCC2)c1O
- growth: -17.1% (active)

Compound: COC(=O)CNC(=O)c1cccc(-c2cc(=O)c3c(OC)c(OC)c(OC)cc3o2)c1
- growth: 109%

Compound: CS(=O)(=O)c1ccc(-c2nc3ccccn3c2C=Nc2ccc(Cl)cc2)cc1
- growth: 59.7%

Compound: CC(C)SC1=NC(=C(C(=N1)NC2=ClC=CC=C2)C#N)C3=CC=CC=C3
- growth: 84.5%

Compound: CCCn1cnc2c(c1=N)C(c1ccc(OC)cc1)c1sc3c(C)cccc3c1O2 (centres undefined)
- growth: 0.388% (active)

Compound: COc1ccc(CCN2C(=O)/C(=C/c3nc(CO)cs3)SC2=S)cc1
- growth: 59.4%

Compound: N#C/C(=C\c1ccc(-c2ccc(F)cc2)o1)C(=O)Nc1ncc(Cc2ccc(Cl)cc2Cl)s1
- growth: 22.5%

Compound: COc1cc(C2N=C(NNc3ccccc3)NC(C)=C2C(C)=O)ccc1O (centres undefined)
- growth: 92.3%

Compound: CS(=O)(=O)c1ncc(-c2ccccc2)cn1
- growth: 103%

Compound: CC(C)(C)Nc1nc2c(OCCc3ccccc3)cccn2c1-c1ccc([N+](=O)[O-])cc1
- growth: 47.4%

Compound: CCN(CC)c1ccc2cc(C(=O)NCCOCCOCCOCCn3cc(CCC(=O)Nc4ccc(C(=O)c5ccc(NC(=O)OC(C)(C)C)cc5)cc4)nn3)c(=O)oc2c1
- growth: 37%

Compound: N/C(=N\C(N)=N\c1nc2ccccc2s1)c1ccc(Cl)cc1
- growth: 90.3%

Compound: CC(=O)c1nnn(-c2c(C(=O)n3nc(C)cc3C)sc(=S)n2-c2ccccc2)c1C
- growth: 110%

Compound: N/C(=N\C(N)=N\c1nc2ccccc2s1)c1ccncc1Cl
- growth: 6.91% (active)

Compound: CCOc1ccc(NC2=C(Cl)C(=O)c3nc(C)ccc3C2=O)cc1
- growth: -46.4% (active)

Compound: CNC(=O)c1cc(Oc2ccc3nc(NC(=O)c4cc(N5CCOCC5)cc(C(F)(F)F)c4)sc3c2)ccn1
- growth: 68%

Compound: O=C(CSc1nc2ccccc2c(=O)n1-c1ccccc1)N/N=C/c1ccc(Oc2ccc(Br)cc2)cc1
- growth: 105%

Compound: NS(=O)(=O)c1cccc(Nc2nc(SCC(=O)c3ccc([N+](=O)[O-])cc3)nc3ccccc23)c1
- growth: 0.866% (active)

Compound: C[C@H](CCC(=O)NCc1ccc(C(=O)Nc2ccccc2N)cc1)[C@H]1CC[C@H]2[C@@H]3[C@@H](O)C[C@@H]4C[C@H](O)CC[C@]4(C)[C@H]3CC[C@]12C
- growth: 0.73% (active)

Compound: O=C(CN1CCN(c2cc(=O)n(-c3ccccc3)c3ccccc23)CC1)Nc1ccc(F)cc1
- growth: 47.7%

Compound: Cc1c(F)cc(C(N)=O)cc1NCC(=O)Nc1ccc([N+](=O)[O-])cc1
- growth: 132%

Compound: O=c1[nH]c2ccc(Cl)cc2cc1CSc1ccccc1Nc1nccc(-c2ccc(Cl)cc2)n1
- growth: 78.5%

Compound: N#Cc1c(-c2ccc(Cl)cc2)nc(SCc2ccc([N+](=O)[O-])cc2)nc1N1CCNCC1
- growth: -53.3% (active)

Compound: COc1cc(C(=O)c2cc(C(C)=O)c3ccc(C)cn23)cc(OC)c1OC
- growth: 8.8% (active)

Compound: CCn1c(SCC(=O)Nc2cccc(C(=O)/C=C/c3ccc(C)cc3)c2)nc2ccccc2c1=O
- growth: 92%

Compound: COc1ccccc1C(=O)CSc1nc(Nc2ccc(S(N)(=O)=O)cc2)c2ccccc2n1
- growth: 94.5%

Compound: C=C(C=O)[C@@H]1CC[C@]2(COC(C)=O)CC[C@]3(C)C(CC[C@@H]4[C@@]5(C)CC[C@H](OC(C)=O)C(C)(C)[C@@H]5CC[C@]43C)[C@@H]12 (some centres undefined)
- growth: -10.9% (active)

Compound: CN1CCN(Cc2ccc(NC(=O)c3cncc(C#Cc4cnc5ccc(OCC6(C)COC6)nn45)c3)cc2C(F)(F)F)CC1
- growth: -27.6% (active)

Compound: CCOC(=O)c1cccc(NC2=C(Cl)C(=O)C(C)=C(C)C2=O)c1
- growth: 31.2%

Compound: Cc1nn(-c2ccccc2)c2ncnc(N/N=C/c3cccc(O)c3)c12
- growth: 35.3%

Compound: NC(=O)c1c(NC(=O)c2ccc(C(F)(F)F)cc2)sc2c1CCC(=O)C2
- growth: 6.39% (active)

Compound: C=CC(=O)N1CCC=C(c2cc3c(N[C@H](C)c4ccccc4)ncnc3[nH]2)C1
- growth: 72.4%

Compound: O=C(CSc1nc2sc3c(c2c(=O)n1-c1ccc(Cl)cc1)CCCC3)NNC(=O)Nc1cccc(C(F)(F)F)c1
- growth: 2.24% (active)

Compound: C#C[C@]1(O)CC[C@H]2[C@@H]3CC=C4c5sc(Nc6cc(Cl)ccc6OC)nc5CC[C@]4(C)[C@H]3CC[C@@]21C
- growth: 5.48% (active)

Compound: C=C(C)C(=O)O[C@H]1C[C@@]2(C)OC(=CC2=O)[C@H](C)[C@H](O)[C@H]2OC(=O)C(=C)[C@@H]21
- growth: 14.3%

Compound: Cc1ccc2c(c1)C13C(=C2Br)CCCN1C(=O)c1ccccc13 (centres undefined)
- growth: 68.2%

Compound: CCn1c(SCC(=O)Nc2cccc(C(=O)/C=C/c3ccc(Br)cc3)c2)nc2ccccc2c1=O
- growth: 84.7%

Compound: c1ccc(C(c2nc3ncncc3[nH]2)N2CSc3nc4ccccc4n3C2)cc1 (centres undefined)
- growth: 108%

Compound: O=C(N/N=C/c1ccco1)c1[nH]c2ccc(Br)cc2c1-c1ccccc1
- growth: -28.4% (active)

Compound: CN1CCN(Cc2ccc(NC(=O)c3cncc(C#Cc4cnc5ccc(OCC(C)(C)O)nn45)c3)cc2C(F)(F)F)CC1
- growth: 1.93% (active)

Compound: O=C(N/N=C/c1cccs1)c1[nH]c2ccc(Br)cc2c1-c1ccccc1
- growth: -48.3% (active)

Compound: NC(=O)c1c(NC(=O)c2cccc(C(F)(F)F)c2F)sc2c1CCC(=O)C2
- growth: 15%

Compound: CCc1ccc(NC(=O)N[C@@H](Cc2cccc(F)c2)C(=O)N[C@@H]2C(=O)N3CCC[C@H]3C(=O)N3CCCC[C@H]3C(=O)N[C@@H](CO)C(=O)N3C[C@H](C)C[C@H]3C(=O)O[C@H]2C)c(F)c1
- growth: 13.3%

Compound: O=C(Cn1cc(-c2ccccc2)nn1)Nc1nc(-c2ccc(Cl)cc2)cs1
- growth: 89.7%

Compound: CCCCCCNC(=O)Oc1ccc(/C(=C(\C)c2ccc(OC)cc2)c2ccc(OCCN(C)C)cc2)cc1
- growth: 56.3%

Compound: C/C(=N\NC(=O)CSc1nc2sc3c(c2c(=O)n1-c1ccccc1)CCC(C)C3)c1ccc(Cl)cc1 (centres undefined)
- growth: 3.75% (active)

Compound: C/C(=N\NC(N)=S)c1nnn(-c2ccc([N+](=O)[O-])cc2)c1C
- growth: 105%

Compound: COC(=O)N1CCN(CCNCc2ccc(NC(=O)c3ccc(C)c(C#Cc4cnc5cccnn45)c3)cc2C(F)(F)F)CC1
- growth: -12.3% (active)

Compound: O=S(=O)(Oc1ccc(-c2cn3ccsc3n2)cc1)c1cccc(C(F)(F)F)c1
- growth: 101%

Compound: O=c1c2ccccc2nc(COc2ccccc2)n1NS(=O)(=O)c1ccc(Cl)cc1
- growth: 75.7%

Compound: Cc1nc(-c2cc3ccccc3oc2=O)ccc1C(=O)/C=C/c1ccc(N2CCOCC2)cc1
- growth: 38.7%

Compound: C=C(C)[C@@H]1CC[C@]2(C(=O)NCCCCCN(CCC#N)CCC#N)CC[C@]3(C)[C@H](CC[C@@H]4[C@@]5(C)CCC(=O)C(C)(C)[C@@H]5CC[C@]43C)[C@@H]12
- growth: 127%

Compound: COc1ccc(-c2cc(-c3ccc(Cl)cc3)c(C#N)c(=O)n2Cc2ccc(C(=O)O)cc2)cc1
- growth: 92.1%

Compound: COc1ccc(-c2ccnc3c(C#N)c(Nc4ccccc4)nn23)cc1OC
- growth: 71.1%

Compound: COc1cc(OC)c(/C=C/S(=O)(=O)Cc2ccc(OC)c(NCC(=O)NO)c2)c(OC)c1
- growth: -13.5% (active)

Compound: CC(=O)N(O)CCCCCNC(=O)CCC(=O)N(O)CCCCCNC(=O)CCC(=O)N(O)CCCCCN(CCCCCCCCCC[P+](c1ccccc1)(c1ccccc1)c1ccccc1)CCCCCCCCCC[P+](c1ccccc1)(c1ccccc1)c1ccccc1
- growth: -25.7% (active)

Compound: COc1cccc(COc2ccc(/C=C3/C(=O)Nc4cc(Cl)ccc43)cc2)c1
- growth: 105%

Compound: N#C/C(=C\c1ccc(Cl)cc1Cl)C(N)=O
- growth: 90.9%

Compound: COC(=O)c1c(C(=O)OC)c2n(CC(=O)Nc3cccc4cccnc34)c3ccccc3n2c1C(=O)c1ccc(C)cc1
- growth: 99.2%

Compound: C#CCN(C)CCCOc1ccc(NCc2ccc(/C=C/C(=O)NO)cc2)cc1Cl
- growth: 6.07% (active)

Compound: CCOC(=O)C1=C(C)Nc2nc3ccccc3n2C1c1cccc(Br)c1 (centres undefined)
- growth: 22.8%

Compound: COc1ccc(C2c3sc4c(C)cccc4c3Oc3nc(CC(=O)Nc4ccccc4)[nH]c(=O)c32)cc1 (centres undefined)
- growth: 146%

Source: PubChem BioAssay (NCI)
